Screening results from PubChem BioAssay.
The list is not random: actives were taken first. Their share in the collection is about 0.37%.
A-T KAP1 phos – potential ataxia-telangiectasia treatments restoring KAP-1 phosphorylation. AID 485349. F2112 A-T fibroblasts, KAP-1 phosphorylation AlphaLISA; neocarzinostatin DNA damage 30 min before lysis. Potency, µM (doses to about 57.5 µM), inactives show top-dose activation, usual class: activators. 0.19% of 320,000 active; note: potency is the fitted concentration of half-maximal effect; % of control where 0% means no effect; nearly all actives have a fitted effect of over 45% in size
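hTERT-immortalized A-T patient fibroblasts (F2112), 500 cells/well in OPTI-MEM, 1% FBS, got compounds for 60 min, then NCS for 30 min at 37C. Lysates were then assayed for phospho-KAP-1 by AlphaLISA (anti-pKAP1 donor, anti-KAP1 acceptor beads), 6 hr at 25C.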
IMPase Li inh – cell-permeable IMPase inhibitors with lithium potentiation; AID 1457; Potency, µM (highest dose often 59.4 µM), inactives show at the top dose activity, negative = IMPase inhibition, hits mostly inhibitors; 0.35% of 210,000 active; CHO-M1 cells, IP1 TR-FRET (IP-One), carbachol + lithium;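 note: IP1 builds up when IMPase is blocked and the TR-FRET signal falls; potency is the fitted concentration of half-maximal effect; plate controls were basal vehicle for no effect and high inhibitor control for full effect; nearly all actives have a fitted effect of over 50% in size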
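Lithium-sensitised IP1 accumulation assay; M1-expressing CHO cells treated 30 min at 37C with compound. Competitive antibody detection by time-resolved FRET followed a 10 min room-temperature lysis step.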
CBFb RUNX1 block – inhibitors of human CBF-beta and RUNX1 interaction | Q01196+Q13951 | AlphaScreen CBFb-His/RUNX1-biotin binding, biochemical | Potency, µM (series often up to 59.8 µM), for the others: at the top dose activity, negative = inhibition, most hits filed as inhibitors | 230,000 tested, under 10 active | AID 1477; note: % of control where 0% means no effect
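Proteins preincubated together for 20 min at RT before compound addition; 15 min later, nickel and streptavidin beads were added and left 90 min prior to AlphaScreen measurement.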
PTAP TSG101 blk – blocks PTAP/TSG101 interaction to inhibit HIV-1 budding; Fluorescence polarization, FITC-PTAP peptide / Tsg101 binding; Potency, µM (highest dose often 115 µM), for inactives: at the top dose activity change, negative = inhibition, most hits filed as inhibitors; Q99816; 340,000 tested, under 10 active; active = well fitted inhibition curve with a large enough effect in the main read-out, with a control signal flat, not every such curve was filed as active; inconclusive = small, poorly fitted or top-dose-only effect, or effect the other way, or a change in a side signal; inactive = no such curve, though single readings can be large or run the other way; note: potency is the fitted concentration of half-maximal effect; % of control where 0% means no effect
Target sequence (Q99816 whole entry, looked up): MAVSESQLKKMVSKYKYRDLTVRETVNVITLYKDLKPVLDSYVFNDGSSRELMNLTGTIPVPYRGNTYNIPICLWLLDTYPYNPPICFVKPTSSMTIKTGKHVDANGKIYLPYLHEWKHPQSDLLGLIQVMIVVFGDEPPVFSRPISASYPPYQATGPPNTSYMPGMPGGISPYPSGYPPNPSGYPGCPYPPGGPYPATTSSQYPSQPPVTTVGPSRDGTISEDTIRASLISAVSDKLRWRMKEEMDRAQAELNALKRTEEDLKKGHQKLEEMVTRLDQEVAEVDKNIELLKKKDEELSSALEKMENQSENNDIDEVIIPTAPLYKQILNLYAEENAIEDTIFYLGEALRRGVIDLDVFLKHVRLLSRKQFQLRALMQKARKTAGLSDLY
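Fluorescence anisotropy tracks displacement of a FITC-tagged PTAP peptide (50 nM) from the Tsg101 binding domain (10 uM), following a 20 min room-temperature incubation at pH 7.5.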
* hit, by the source's call; ? = inconclusive; / = no result given; ! = not active in a repeat; [ ] = remark or other dose. Unless noted, calls come from the whole dose curve; as a rule, active = well fitted curve in the direction sought with a large enough effect; inconclusive = small, poorly fitted or top-dose-only effect, or another doubt; inactive = no such curve, though single readings can be large; an effect the other way counts as inactive or inconclusive.

SMILES	A-T KAP1 phos	IMPase Li inh	CBFb RUNX1 block	PTAP TSG101 blk
O=c1c2cc(N3CCOCC3)ccc2[nH]c(=S)n1Cc1ccccn1	3%	?	?	-5%
CCOC(=O)c1sc2nc(C3CC3)cc(-c3ccc(F)cc3)c2c1N	2%	11µM*	9%	0%
COc1ccc(CCNC(=O)CSC2=NS(=O)(=O)c3ccccc3N2)cc1OC	11%	/	/	-1%
CCC(=O)Nc1cccc(C(=O)/C=C/c2cc(Br)ccc2OC)c1	35µM*	49%[38.3 µM]	1%	-6%
CCOc1ccc(CCNC(=O)COC(=O)/C=C/c2ccccc2)cc1OCC	1%	/	/	0%
Cc1cc2ccccc2n1CCNC(=O)c1ccc(S(=O)(=O)N2CCCCC2)cc1	1%	10%[38.3 µM]	-10%	0%
CNC(=S)Nc1ccc(-c2nc3ccc(C)cc3s2)cc1	4%	-11%	3%	-1%
O=C(NCCCn1ccnc1)c1c(F)cccc1F	28%	/	/	-2%
C=C(C(=O)c1ccccc1)C(C)C(=C)C(=O)c1ccccc1	28µM*	5%	4%	-11%
COC(=O)C1=CN(C(C)c2ccccc2)C=C(C(=O)OC)C1c1cc(OC)c(OC)c(OC)c1 (stereo unspecified)	7.1µM*	/	/	-2%
CC(=O)Nc1cccc(NC(=O)c2cc(-c3cccnc3)nc3ccc(Br)cc23)c1	1%	11µM*	-2%	-10%
COc1ccc(Nc2cc(C)nc3ccc(OC)cc23)cc1	-1%	/	/	-11%
C=CCOc1ccc(C2C(C(=O)c3ccco3)=C(O)C(=O)N2c2nnc(C)s2)cc1 (stereo unspecified)	-6%	11µM*	-1%	-7%
CCCc1nnc(NC(=O)CC(=O)OCC)s1	2%	/	3%	0%
COc1ccc2c(c1)C(C)CC(C)(C)N2C(=O)CSc1ncn[nH]1 (stereo unspecified)	20µM*	14%[38.3 µM]	4%	-3%
CCC1(C)Cc2nc3[nH]c(=S)n(-c4ccc(C)cc4)c(=O)c3cc2CO1 (stereo unspecified)	-7%	8.9µM*	-5%	-3%
O=C(NCc1ccccc1)c1csc(-c2cccnc2)n1	2%	/	7%	1%
COC(=O)c1ccc(C2/C(=C(/O)c3ccc(OC)cc3)C(=O)C(=O)N2c2cc(C)on2)cc1 (stereo unspecified)	5%	10µM*	-9%	-10%
O=C(O)Cc1sc(-c2ccccc2Cl)nc1-c1ccccc1	-7%	5µM*	?	-1%
O=C(NCCc1ccccc1)C1CCN(S(=O)(=O)c2cccc3nsnc23)CC1	-4%	0%	5%	-2%
CC(C)(C)c1cc(/C=C(\C#N)C(N)=S)cc(C(C)(C)C)c1O	/	22%	?	/
CC1CCc2c(sc(/N=C/c3cccnc3)c2C(N)=O)C1 (stereo unspecified)	-23%	/	0%	1%
CCCCCCCn1ccc(=N)cc1	7%	39%[38.3 µM]	-2%	-1%
Nc1ccc(-c2nc3ccc(-c4nc5ccc(N)cc5[nH]4)cc3[nH]2)cc1	/	10µM*!	?	/
COC(=O)CCn1nnc(-c2cccs2)n1	1%	17%[38.3 µM]	2%	-6%
SMILES	A-T KAP1 phos	IMPase Li inh	CBFb RUNX1 block	PTAP TSG101 blk
CC(C)Oc1nc(-c2ccccc2Cl)nc2ccccc12	32µM*	/	23%	-2%
CCC(C)Sc1ccc(-c2nc3cc(C)ccn3c2NC2CCCCC2)cc1 (stereo unspecified)	?	/	/	6%
O=C(/C=C/c1cccs1)N1CCC2(CC1)Oc1ccc(F)cc1C(=O)C21CC(c2ccccc2)=NO1 (stereo unspecified)	3.2µM*	/	0%	-2%
CCC/C(=N\NC(=O)c1ccccc1C)c1ccccc1	12%	5%	4%	-1%
Cc1ccc(-c2nc3ncccc3o2)cc1NC(=O)COc1ccccc1	/	11µM*	1%	-5%
COc1ccc2[nH]c(=O)c(C(c3nnnn3C(C)(C)C)N(Cc3ccco3)CC3CCCO3)cc2c1 (stereo unspecified)	-7%	16µM*	-5%	-5%
CCCSc1nc(SCC(=O)NCc2ccccc2)c2c3c(sc2n1)COC(C)(C)C3	6%	10µM*	3%	-2%
COc1ccc(-c2nc3cnc(OC)nc3n(C3CC3)c2=O)cc1	/	13µM*	/	/
CCn1c(=O)cc(SCC(=O)NCc2cccnc2)c2ccccc21	-9%	10µM*	3%	-2%
Clc1ccc(Sc2cnc3ccccc3n2)cc1	/	?	14%	2%
COC(=O)c1ccc(NC(=O)Cc2ccc(F)cc2)cc1	-1%	6%	5%	-4%
COc1cc(NC(=O)c2cc(-c3ccco3)on2)c(OC)cc1Cl	/	11µM*	-3%	-4%
COc1ccc(C(=O)C2CCCN(C(=O)CSC)C2)cc1OC (stereo unspecified)	-10%	/	/	-3%
CCOC(=O)N1CCN(C(=O)Nc2ccc3nc(C)c(C)nc3c2)CC1	40µM*	-13%[38.3 µM]	1%	1%
Clc1ccc(C2=NN(c3ccccc3)C(c3ccco3)C2)cc1 (stereo unspecified)	25µM*	/	?	-3%
Cc1ncoc1C(=O)N1CCCC(C(=O)c2ccc(Oc3ccccc3)cc2)C1 (stereo unspecified)	1%	21%	0%	3%
CCNc1ncc2nc(-c3ccc(OC)cc3)c(=O)n(CCc3ccccc3)c2n1	/	11µM*	/	/
Nc1c(C(=O)C2CC2)sc2nc(-c3ccccc3)cc(C(F)(F)F)c12	3%	13µM*	3%	?
CCOC(=O)c1c(-c2ccccc2)oc2ccc(OCC(O)CNCCN(C)C)cc12 (stereo unspecified)	40µM*	/	/	-2%
COc1cc(NS(=O)(=O)c2ccc(NC(=O)COc3ccc(C)cc3C)cc2)nc(OC)n1	9%	/	-6%	-2%
N#Cc1c(-c2ccccc2)nc(SCC(=O)NC2CCCCC2)[nH]c1=O	-4%	10µM*	-6%	-4%
CCOC(=O)c1cc(C(=O)c2cc(F)ccc2O)coc1=N	13%	1%[38.3 µM]	4%	-2%
COc1nc(-c2ccccc2)ccc1-c1noc(-c2ccccc2F)n1	2%	-22%[38.3 µM]	3%	-4%
O=c1[nH]c2cc3c(cc2cc1CN(CC1CCCO1)S(=O)(=O)c1ccc(Cl)cc1)OCCO3 (stereo unspecified)	12%	5%[38.3 µM]	-4%	-4%
O=C(c1ccccc1)C(CCC(CN1CCOCC1)C(=O)c1ccccc1)CN1CCOCC1 (stereo unspecified)	35µM*	14%[38.3 µM]	3%	-3%
O=C1c2ccsc2SCCN1Cc1ccccc1Cl	/	-4%[38.3 µM]	4%	-5%
C[C@@]12CCC=C[C@H]1[C@H](c1ccc(/C=C/c3ccccc3)cc1F)N(Cc1ccccc1)C2=O	40µM*	/	17%	-2%
COc1ccc(C2C(C(=O)c3ccc(C)o3)=C(O)C(=O)N2c2cc(C)on2)cc1OC (stereo unspecified)	-3%	10µM*	0%	-4%
OCC(O)C(O)C(O)c1cnn(-c2ccccc2)n1 (stereo unspecified)	/	/	/	-5%
O=c1c2c3c(sc2[nH]c(=S)n1Cc1ccco1)CCC3	6%	/	?	1%
